From PubChem BioAssay
An excerpt weighted towards active compounds, which were near 2.2% of everything screened.
KLF5 inhibitor: inhibitors of KLF5 expression. DLD-1 KLF5 promoter-luciferase reporter, luminescence. inhibition, % at 5 µM. hit rate 0.23% among 290,000. AID 1700;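 active means inhibition above a per-plate limit of that plate's mean compound inhibition plus 3 SD, cut at about 60% in these data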;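 further: 0% = DMSO wells and 100% = LY294002 at 200 µM; higher means less KLF5 promoter-driven luciferase light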
APP 5UTR inh: APP translation inhibition | SH-SY5Y APP 5'UTR-luciferase reporter, luminescence | hit rate 0.82% among 190,000 | AID 1285 | inhibition, % at 2 µM;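 active means inhibition above a set limit, derived from the sample mean plus 3 SD, cut at about 45% in these data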
BaF3 parental: counter-screen for JAK2V617F inhibitors: parental Ba/F3 viability inhibitors; hit rate 1.1% among 220,000; inhibition, % at 5.6 µM; CellTiter-Glo ATP luminescence;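 active means inhibition above a per-campaign cutoff, the mean inhibition of all tested compounds plus 3 SD, cut at about 27% in these data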;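 further: 0% = DMSO wells and 100% = JAK Inhibitor I control wells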
IEC-6 tox: IEC-6 cytotoxicity, counter-screen for KLF5 inhibitors; luminescence viability; inhibition, % at 5 µM; hit rate 0.78% among 290,000; in the data active means inhibition above about 22%;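 further: 0% = plate median of test compound wells and 100% = cytotoxic reference compound wells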
Ba/F3 V617F tox: lowers viability of Ba/F3 cells expressing EpoR and JAK2V617F; inhibition, % at 5.6 µM; ATP luminescence; hit rate 1.1% among 220,000;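 active means inhibition above the campaign mean plus 3 SD over all tested compounds, cut at about 24% in these data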;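 further: cytokine-independent growth of Ba/F3 cells driven by EpoR plus mutant JAK2; 0% = DMSO-treated cells and 100% = JAK inhibitor I control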
aSyn UTR inh: MLPCN primary screen, SNCA 5' untranslated region; alpha-synuclein 5'UTR reporter, inhibitor activity; inhibition, % (tested at 7.5 µM); AID 1813; hit rate 0.82% among 300,000; in the data active means inhibition above about 60%;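 further: H4 neuroglioblastoma cells stably carrying SNCA 5'UTR luciferase fusion; 0% = DMSO wells and 100% = positive control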
An asterisk follows results filed as active; i = inactive; . = no result shown.

SMILES	KLF5 inhibitor	APP 5UTR inh	BaF3 parental	IEC-6 tox	Ba/F3 V617F tox	aSyn UTR inh
Cc1cc(N/C(=N\S(=O)(=O)c2ccc(F)cc2F)c2ccccc2)no1	-11.8	67.5*	2.4	-6.3	-0.4	19.1
CCCNC(=O)CCn1nc(-c2ccc(Cl)cc2)c2ccccc2c1=O	8.8	.	4.2	5.5	4.6	82.1*
COc1ccc(C(=O)/C(C#N)=N/Nc2ccc([N+](=O)[O-])cc2)cc1	3.8	91.9*	7.1	17.7	0.2	102.1*
CSc1cccc(NC(=S)N2CCC(N(C)C3CCCCCC3)CC2)c1	3.1	17.1	11.0	5.8	5.0	0.6
CCC(C(=O)N/N=C(\C)c1cccnc1)c1ccccc1 (configuration not stated)	-13.9	.	.	10.7	.	6.2
CN(C)c1ccc(CNc2nc3ccccc3s2)cc1	63.5*	.	.	-7.4	.	80.2*
O=S(=O)(c1ccc(S(=O)(=O)N2CCOCC2)cc1)N1CCCC1	-12.4	-2.8	1.9	1.2	3.5	5.1
c1ccc(CSc2nnc3ccc(-c4ccncc4)nn23)cc1	-8.1	-10.0	2.7	4.5	3.5	0.2
CC(=O)N1N=C(c2ccccc2)CC1c1ccc2c(c1)OCO2 (configuration not stated)	-30.4	.	.	-1.2	.	-27.3
CCc1nnc(N/N=C/c2c(C)[nH]c3ccccc23)n1N	20.5	-17.1	13.3	102.4*	19.3	.
CCCCC(=O)NC(c1ccco1)c1cc(Cl)c2cccnc2c1O (configuration not stated)	-2.4	45.7*	6.7	-3.8	2.8	40.7
COc1ccccc1C(=O)N=Nc1c(O)[nH]c2ccc([N+](=O)[O-])cc12	-28.4	14.4	4.2	-2.7	60.4*	.
Cc1ccc(-c2csc3ncnc(NCCC(=O)O)c23)cc1C	-20.6	.	.	-0.4	.	-3.9
CC1=CC(=C2C=CC(=O)C=C2)C=C(C)N1C	-14.8	.	60.2*	-2.1	72.8*	0.5
O=C(NCCN1CCOCC1)/C(=C\c1ccc(F)cc1)NC(=O)c1ccccc1	-13.3	.	.	6.9	.	-1.0
CCOC(=O)C[N+](C)(C)CCOC1CC2CCC1(C)C2(C)C (configuration not stated)	17.9	-31.7	30.2*	0.2	14.8	-6.1
O=C(Nc1ccc2ccccc2c1)c1cnccn1	-195.5	-156.6	7.8	0.8	3.3	-129.2
COc1ccc(C(NC(=O)c2cccnc2)c2cc(Cl)c3cccnc3c2O)cc1OC (configuration not stated)	0.5	73.7*	4.7	7.2	0.6	75.9*
CCOC(=O)CCNC(=O)Nc1cc2nc(C)n(Cc3cccc(Cl)c3)c2nc1C	-30.2	.	.	-6.0	.	-1.1
Cc1cccc(NC(=O)/C=C/c2ccc([N+](=O)[O-])s2)c1	-9.8	87.8*	-0.7	7.8	3.2	-223.6
O=C(Nc1nc(-c2ccccn2)cs1)c1cccc(-n2cnnn2)c1	8.5	.	62.9*	15.6	52.7*	82.7*
CCN(CC)CCn1nc(C)nc1-c1ccccc1O	-24.0	-6.7	3.9	-1.9	-1.3	16.0
Cc1cc(C)nc(/N=C(\N)Nc2cccc(OCc3ccccc3)c2)n1	-2.3	.	3.2	16.9	10.3	6.6
Cn1ncc(Br)c1NC(=O)Nc1ccc(Cl)cc1	-35.8	.	.	-0.6	.	2.2
CC1(C)N=C(N)N=C(N)N1c1cccc(CN)c1	-30.4	.	57.9*	2.2	61.5*	-0.6
SMILES	KLF5 inhibitor	APP 5UTR inh	BaF3 parental	IEC-6 tox	Ba/F3 V617F tox	aSyn UTR inh
COc1ccc(Nc2oc(COc3ccc(Cl)cc3)nc2C#N)cc1	1.5	-3.6	2.2	-2.3	2.8	90.6*
COc1ccccc1N1CCN(Cc2ccc(O)c3ncccc23)CC1	9.9	90.3*	36.9*	0.6	42.2*	76.6*
O=[N+]([O-])c1cc(-c2ncccn2)c([N+](=O)[O-])s1	1.7	76.1*	1.5	5.3	4.0	-19.6
O=C(c1cccs1)c1no[n+]([O-])c1C(=O)c1cccs1	-7.3	-8.6	1.3	-2.9	4.8	63.1*
C#CCSc1nnnn1-c1ccc(OCC)cc1	-15.3	.	0.1	3.1	6.5	17.6
CCOC(=O)C1CCN(Cc2ccc(O)c3ncccc23)CC1	0.8	40.6	49.8*	0.6	81.7*	30.8
COc1cccc(/C=C2\CCC(C3CCCC3)C2=O)c1OC (configuration not stated)	-147.1	.	.	-6.6	.	-163.3
COc1ccc(C(O)(CC(C)C)C(CN2CCOCC2)c2ccccc2)cc1 (configuration not stated)	20.4	.	.	-13.9	.	66.0*
Cc1ccc2nc(N/C(=N/S(=O)(=O)c3ccc(F)cc3)c3ccccc3)sc2c1	-85.5	-31.7	5.1	-1.3	-2.9	-106.6
O=C(O)/C=C/c1ccc2ccccc2n1	-16.4	-2.4	1.2	-1.0	-2.3	-64.2
COc1ccc(NC(=O)CN2C(=O)CSC(C)C2=O)c(OC)c1 (configuration not stated)	-5.2	-6.3	29.8*	-12.5	-1.7	-2.0
COC(=O)CS(=O)(=O)c1cc(Br)cc2c1N(C(C)=O)CC2	1.4	1.8	92.7*	1.9	1.7	-17.2
CC12CC3(C)CC(C)(C1)CC(C(=O)NCCc1ccc(S(N)(=O)=O)cc1)(C2)C3	-1.6	.	.	6.5	.	-6.0
COc1ccc(S(=O)(=O)Cc2ccc(C(=O)N3CCN(c4cccc(C)c4C)CC3)o2)cc1	-8.3	-14.5	4.5	2.2	0.9	7.1
CC(=O)c1cccc(NC(=O)CN(C)Cc2ccc(OC(F)F)cc2)c1	-11.3	.	-1.8	-0.9	-1.4	5.8
Nc1c(Cl)ncnc1N/N=C/c1ccccn1	-28.6	92.0*	6.2	9.1	4.9	.
Cc1ccc(S(=O)(=O)N2CCC(NC(=O)c3ccccc3)CC2)cc1	-17.6	7.5	90.0*	4.1	-0.7	22.6
O=C(Nc1nc2ccccc2[nH]1)c1ccccc1OC(F)F	-76.4	.	.	10.7	.	0.5
Cc1ccc2c(=O)cc(C(=O)NCc3ccccc3)oc2c1C	-66.1	.	.	0.7	.	10.1
CCCCNC1=CC(=O)C(=O)c2ccccc21	-12.4	11.4	7.1	13.5	-2.5	40.2
O=C(Nc1cc(S(=O)(=O)N2CCOCC2)ccc1-n1cncn1)c1ccc(Cl)cc1	-33.6	.	-0.8	-4.6	-3.2	-8.4
COCCNC(=O)Cn1ccc2cc(S(=O)(=O)N3CCCCCC3)ccc21	-19.5	.	.	0.9	.	6.4
Cc1ccc(C(=O)CSc2nc3ccccc3c(=O)[nH]2)cc1C	-10.1	-24.5	0.9	21.3	-1.9	-6.6
S=C(Nc1cc(Cl)cc(Cl)c1)NC1CCN(Cc2ccccc2)CC1	-1.9	.	.	-1.9	.	72.0*
O=C(Nc1ncc(Cc2ccccc2)s1)c1cccs1	-172.0	-193.6	11.9	3.3	1.3	21.1
O=C(NCCN1C(=O)S/C(=C\c2ccc(OC(F)F)cc2)C1=O)c1cnccn1	37.8	76.5*	4.7	19.1	-0.1	49.7
O=C(/C=C\Nc1ccc2c(c1)OCO2)c1ccccn1	-0.7	-120.5	2.0	-6.8	-0.7	117.6*
